The record followed here is the antibiotic and cytotoxicity screens of Wong et al. (2023).

In all, about 39,000 compounds went through this assay and about 3,300 (8.5%) were called active. The full list was thinned out, with actives kept by preference.

In the experiment the test system is HepG2. The experiment is described as follows: cytotoxicity call (relative viability < 0.9). The settings on record: 10 µM.
As to `C[C@H](CO)N1C[C@H](C)[C@H](CN(C)Cc2ccc(Cl)c(Cl)c2)Oc2ccc(NC(=O)Cc3cn(C)c4ccccc34)cc2C1=O`, the cytotoxicity call was “inactive”.
For the compound `Cc1ccccc1NC(=N)N=C(N)N`, the cytotoxicity call was “active”.
In the case of `COc1ccc(S(=O)(=O)Nc2ccc3c(c2)C(=O)N([C@@H](C)CO)C[C@@H](C)[C@H](CN(C)Cc2ccc(C(F)(F)F)cc2)OCCCC[C@H](C)O3)cc1` it was “active”.
In the case of `Cc1noc(C)c1NC(=O)Nc1cccc2c1O[C@@H](CN(C)Cc1ccc(-c3ccccc3)cc1)[C@@H](C)CN([C@@H](C)CO)C2=O` it was “inactive”; in that of `CNc1ncnc2c1ncn2[C@@H]1O[C@H](CO)[C@@H](O)[C@H]1O`, “inactive”.
Consider `CC(C)n1c(=S)[nH]c2ccccc21`, for which the cytotoxicity call is “active”.
Take `C[C@@H]1CCCCO[C@H](CN(C)C(=O)Nc2ccc(F)cc2)[C@@H](C)CN([C@H](C)CO)C(=O)c2cc(NC(=O)Nc3ccccc3)ccc2O1`: the cytotoxicity call is “inactive”.
`C[C@H]1CN([C@@H](C)CO)C(=O)c2cccc(NC(=O)C3CCCCC3)c2O[C@H]1CN(C)Cc1ccc(-c2ccccc2)cc1`: the cytotoxicity call is “inactive”.
As to `COc1ccc(CN(C)C[C@@H]2OCCCC[C@@H](C)Oc3ccc(NC(=O)Nc4ccc(OC)cc4)cc3C(=O)N([C@H](C)CO)C[C@H]2C)cc1`, the cytotoxicity call is “inactive”.
Take `CS(=O)(=O)N1CCc2c(-c3cnc(N)nc3)nc(N3CCOCC3)nc21`: the cytotoxicity call was “active”.
Regarding `CN1CCN(C(=O)CC#N)CC1`, the cytotoxicity call was “inactive”.
In the case of `CCCCN(CCCC)CC[C@@H](O)c1cc2c(Cl)cc(Cl)cc2c2cc(C(F)(F)F)ccc12`, the cytotoxicity call was “inactive”.
`C[C@@H]1CN([C@@H](C)CO)C(=O)c2cc(NC(=O)Nc3ccc(C(F)(F)F)cc3)ccc2O[C@@H](C)CCCCO[C@H]1CN(C)CC1CCCCC1`: the cytotoxicity call was “inactive”.
Regarding `C[C@@H]1CCCCO[C@H](CN(C)Cc2ccc3c(c2)OCO3)[C@H](C)CN([C@@H](C)CO)C(=O)c2cc(NC(=O)C3CCCCC3)ccc2O1`, the cytotoxicity call was “active”.
`COc1ccc([C@H]([C@H](Cc2ccccc2)OC(C)=O)N(CC#C[C@@H](O)c2ccccc2)[C@@H](Cc2ccccc2)C(OC)OC)cc1`: the cytotoxicity call was “active”.
Consider `Cc1noc(C)c1NC(=O)N(C)C[C@H]1Oc2c(NC(=O)Nc3cccc4ccccc34)cccc2C(=O)N([C@@H](C)CO)C[C@@H]1C`, for which the cytotoxicity call was “inactive”.
Turning to `C[C@@H]1CN([C@@H](C)CO)C(=O)c2cc(NC(=O)Cn3cnnn3)ccc2O[C@H]1CN(C)C(=O)Nc1ccc2c(c1)OCO2`, the cytotoxicity call was “inactive”.
Regarding `C[C@@H]1CCCCO[C@H](CN(C)Cc2ccc(C(=O)O)cc2)[C@@H](C)CN([C@@H](C)CO)C(=O)c2cc(NC(=O)Nc3ccccc3)ccc2O1`, the cytotoxicity call is “inactive”.
Take `C[C@@H]1CN([C@H](C)CO)C(=O)c2cccc(NC(=O)NC3CCCCC3)c2O[C@@H]1CN(C)Cc1ccc(Oc2ccccc2)cc1`: the cytotoxicity call was “inactive”.
